High-throughput results as filed in PubChem.
SW480 rerep: A quantitative high throughput screen for small molecules that induce DNA re-replication in SW480 colon adenocarcinoma cells | hit rate 1.8% among 340,000 | Potency, µM (top dose mostly 46.1 µM), hits mostly activators | SW480 DNA re-replication, Hoechst DNA content imaging, 48 h; further: nearly all actives have a fitted effect of over 55% in size
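Compounds, transferred as 23 nL by pin tool, were incubated with cells for 48 hr; DNA content per nucleus was then quantified by Hoechst staining and fluorescence plate imaging.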
HT1080-NT tox: qHTS for induction of synthetic lethality in tumor cells producing 2HG: qHTS for the HT-1080-NT fibrosarcoma cell line; Potency, µM (series often up to 46.1 µM), most hits filed as cytotoxic; hit rate 1.6% among 360,000; HT-1080-NT fibrosarcoma viability, CellTiter-Glo ATP luminescence, 48 h; AID 686970, 2013;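 further: NT is the 2HG producing partner of a matched IDH1 knockdown line; nearly all actives have a fitted effect of over 55% in size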
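Fibrosarcoma NT cells, 750 per well in 5% FBS RPMI, were exposed to compound for 48 hours. Viability: CellTiter-Glo luminescence.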
HT1080 IDH1KD tx: qHTS for induction of synthetic lethality in tumor cells producing 2HG: qHTS for the HT-1080-IDH1KD cell line. AID 686971, 2013. HT-1080 IDH1 knockdown viability, ATP luminescence, 48 h. hit rate 2% among 360,000. Potency, µM (top dose mostly 46.1 µM), usual class: cytotoxic
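Cytotoxicity counter-line: IDH1KD HT-1080, 48 h, CellTiter-Glo. Curves classed by r2, magnitude and activity.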
KB-V1 cytotox: qHTS assay for MDR1-selective chemotherapeutics: Primary screen using the drug-selected MDR subline cells KB-V1. KB-V1 MDR cells viability, CellTiter-Glo, 72 h. Potency, µM (titrated, usually from 46.1 µM), usual class: cytotoxic. hit rate 3.4% among 400,000. AID 1347076, 2019; further: nearly all actives have a fitted effect of over 60% in size
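Drug-selected KB-V1 cells, grown in DMEM lacking phenol red with 10% FBS, receive compound titrations; after three days at 37 degrees C, surviving cell ATP is quantified by CellTiter-Glo luminescence and responses normalized and curve-fitted.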
KB-3-1 cytotox: qHTS assay for MDR1-selective chemotherapeutics: Primary screen using the parental adenocarcinoma cell KB-3-1 | Potency, µM (top dose mostly 46.1 µM), most hits filed as cytotoxic | AID 1347075, 2019 | KB-3-1 viability, CellTiter-Glo ATP luminescence, 72 h | hit rate 1.4% among 400,000; further: nearly all actives have a fitted effect of over 60% in size
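Viability of parental KB-3-1 cells, measured by CellTiter-Glo luminescence, followed a 72 h incubation at 37 °C with pinned compounds in phenol-red-free DMEM containing 10% FBS.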
MCF10A rereplic: A quantitative high throughput screen for small molecules that induce DNA re-replication in MCF 10a normal breast cells; MCF 10A DNA re-replication, Hoechst nuclear intensity, 48 h; Potency, µM (series often up to 46.1 µM), actives largely listed as activators; hit rate 2.9% among 350,000; further: nearly all actives have a fitted effect of over 50% in size
Hits are given with their value; . = inactive; ? = inconclusive; / = not tested or not shown; ! = not active in a repeat; [ ] = remark or other dose. Only some compounds are listed: those with a hit (about 7.9% of all), similar ones and a draw of the others. The call rests on the fitted dose curve; in most records, active means well fitted curve in the direction sought with a large enough effect; inconclusive means small, poorly fitted or top-dose-only effect, or another doubt; inactive means no such curve, though single readings can be large; an effect the other way counts as inactive or inconclusive.

SMILES	SW480 rerep	HT1080-NT tox	HT1080 IDH1KD tx	KB-V1 cytotox	KB-3-1 cytotox	MCF10A rereplic
COc1ccc(CN2CCN(C(=O)COc3cccc(C)c3)CC2)c(OC)c1	?	.	.	2.3µM	.	.
Cc1ccc(-c2cc(-c3ccc(C)cc3)[n+](C)o2)cc1	.	.	?	.	2.9µM	.
Cc1cnc(C)c(Nc2nc(C(N)Cc3ccc(C(F)(F)F)cc3)cs2)n1 (centres undefined)	/	?	16µM	.	?	/
CCC(NC(=O)OC(C)(C)C)C(=O)Oc1cc(C)cc2oc(=O)c3c(c12)CCC3 (centres undefined)	.	.	.	15µM	.	.
CN(C)c1ccc(-[n+]2c(-c3ccccc3)cc(-c3ccccc3)cc2-c2ccccc2)cc1	?	10µM	2.6µM	21µM	0.65µM	?
O=C(COc1ccccc1)N1CCN(C/C=C/c2ccccc2)CC1	.	.	.	16µM	.	.
ClC1=C(Cl)C2(Cl)C(CBr)CC1(Cl)C2(Cl)Cl (centres undefined)	.	/	/	/	/	19µM
O=c1n(Cl)c(=O)n(Cl)c(=O)n1Cl	.	/	/	/	/	.
COC(=O)[C@@]12CCCCN1[C@H](c1ccc(-c3ccc(Cl)c(Cl)c3)c(OC)c1)[C@@H]1C(=O)N(C)C(=O)[C@@H]12	.	.	.	.	.	.
CCCCn1c(NS(=O)(=O)c2ccccc2)c(C(=O)OCC)c2nc3ccccc3nc21	16µM	?	.	?	.	6.5µM
CCN(CC)CCOC(=O)C(C)(c1ccccc1)c1ccccc1	.	/	/	/	/	?
Cc1cccc(-n2c(/C=C/c3ccc([N+](=O)[O-])o3)nc3ccccc3c2=O)c1	6.5µM	.	?	10µM	10µM	2.3µM
COc1ccc(OCC(=O)N2CCN(Cc3c[nH]c4ccccc34)CC2)cc1	.	.	.	16µM	.	.
Cc1nc2cc(-c3ccc(Cl)cc3)nn2c(C)c1CCC(=O)N1CCC2(CC1)OCCO2	.	.	.	18µM	.	.
Clc1ccc2c(c1)C(c1ccccc1)=NCc1nncn1-2	.	/	/	/	/	.
COc1ccccc1-c1nn2c(=O)cc(CN3CCN(C(=O)COc4ccccc4Cl)CC3)nc2s1	/	/	/	.	.	/
Cc1cccc(Cn2cccc(C(=O)Nc3cc(C)on3)c2=O)c1	/	/	/	.	.	/
COc1ccc(OC)c(N=Cc2c(O)n(Cc3ccccc3)c(=S)[nH]c2=O)c1	29µM	.	.	.	.	?
CCOC(=O)c1c(N)n(CCN2CCCCC2)c2nc3ccccc3nc12	.	.	.	.	.	?
C[C@]12CC[C@H]3[C@@H](CCC4=CC(=O)CC[C@@]43C)[C@@H]1CC[C@@H]2C(=O)CO	?	?	.	8.2µM	?	?
COC(=O)C1=C(c2ccc3ccccc3c2)C[C@@H]2CC[C@H]1N2C	.	.	.	.	.	.
Cn1c(CN2CCCCC2)nc2cc(NC(=O)c3cccc(Br)c3)ccc21	.	?	?	?	18µM!	?
CCc1ccccc1NC(=O)c1cccn(Cc2ccccc2F)c1=O	/	/	/	.	.	/
COc1cccc(CCNCc2cccc(C(F)(F)F)c2)c1	.	.	.	.	.	.
CC(=O)O[C@H]1CC[C@@]2(C)C(=CC[C@@H]3[C@H]2CC[C@]2(C)C(=O)CC[C@H]32)C1	.	/	/	/	/	?
SMILES	SW480 rerep	HT1080-NT tox	HT1080 IDH1KD tx	KB-V1 cytotox	KB-3-1 cytotox	MCF10A rereplic
O=c1c2ccccc2nc(/C=C/c2ccccc2)n1-c1ccccc1O	?	.	.	.	.	?
C[C@@]12CCC(=O)C=C1C=C[C@H]1[C@H]3CC[C@](O)(CCC(=O)O)[C@]3(C)CC[C@@H]12	.	/	/	/	/	.
C=C1C=C(C(F)F)n2ncc(C(=O)NCc3ccccc3F)c2N1	/	/	/	.	?	/
CCC(=Nc1cc(OC)ccc1OC)c1c(O)[nH]c(=O)[nH]c1=O	.	.	.	2.6µM	5.8µM	.
C=C1C(=O)OC2CC3(C)OC3CCC(C)=CC(OC(C)=O)C12 (centres undefined)	.	.	15µM	.	?	5.2µM
C[C@]12CCC(=O)C=C1CC[C@@H]1[C@@H]2CC[C@@]2(C)[C@H]1CC[C@]2(C)O	.	.	.	?	.	?
CCC(=O)O[C@H]1CC[C@H]2[C@@H]3CCC4=CC(=O)CC[C@]4(C)[C@H]3CC[C@]12C	.	/	/	?	.	?
Cn1ncnc2c(=O)n(C)c(=O)nc1-2	.	0.52µM	1µM	0.73µM	0.65µM	18µM
CCOC(=O)[C@]12Cc3cc(OC)ccc3[C@H]1N(C1CCCCC1)C(=O)c1ccccc12	/	2.6µM	2.3µM	2.3µM	3.3µM	/
CCCCOCCCn1c(N)c(C(=O)OC(C)COC)c2nc3ccccc3nc21 (centres undefined)	.	.	.	.	.	.
CCC(=O)Nc1nc2ccccc2n1CCN(C)C	.	.	.	.	.	?
CC/C(=N\Nc1ccccc1)c1c(O)[nH]c(=O)[nH]c1=O	.	?	3.3µM	.	.	.
O=C(CCn1nc(-c2ccc(Cl)cc2)ccc1=O)N1CCC2(CC1)OCCO2	.	.	.	.	.	.
C[C@H](O)[C@H]1CC[C@H]2[C@@H]3CCC4=CC(=O)CC[C@]4(C)[C@H]3CC[C@]12C	.	.	.	15µM	.	?
Cc1cccc(-n2c(/C=C/c3cccc4ccccc34)nc3ccccc3c2=O)c1	/	/	/	?	.	/
O=C1CN(O)C(c2ccccc2)=c2cc(Br)ccc2=N1	.	.	.	?	.	.
c1ccc(-c2cc(-c3ccccc3)[n+](-c3ccccc3)c(-c3ccccc3)c2)cc1	.	3.7µM	5.8µM	.	4.6µM	.
NS(=O)(=O)c1ccc(CCNc2ccn3nc(-c4cccc(C(F)(F)F)c4)cc3n2)cc1	/	?	.	.	.	/
Cc1ccc(-c2nc3c(=O)n(C)c(=O)nc-3n(C)n2)cc1	/	/	/	7.3µM	2.6µM	/
Cc1ccc2c(c1)CCCN2N=O	.	.	.	.	.	?
